From PubChem BioAssay
Pf growth 96h – inhibits malaria parasite growth, 96 h. P. falciparum luciferase reporter growth, 96 h. Potency, µM (titrated, usually from 28.7 µM), for inactives: at the top dose activity change, negative = inhibition, usual class: inhibitors. hit rate 6.9% among 320,000; also: potency is read from the fitted curve at half-maximal effect
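Infected RBCs, 2% Hct / 0.05% parasitemia final; luciferase-reporter P. falciparum; cpd 96 h, 37 C, 5% CO2; luciferase detection reagent; luminescence.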
Pf growth 48h – P. falciparum growth inhibition at 48 hours (one generation); Potency, µM (doses to about 28.7 µM), for inactives: at the highest dose activity change, negative = inhibition, hits mostly inhibitors; hit rate 5.9% among 310,000; P. falciparum luciferase growth in erythrocytes, 48 h; AID 504832; also: potency is read from the fitted curve at half-maximal effect
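Luminescence readout; reporter = integrated firefly luciferase in P. falciparum. RBC culture at 2% hematocrit, 0.1% parasitemia final, 37 C/5% CO2; decreased signal taken as growth inhibition.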
HCMV antiviral – inhibitors of human cytomegalovirus. HFF cells, HCMV-luciferase reporter, 72 h; hits give low values. AID 1259415. activity change, negative = inhibition, % at 57.5 µM. hit rate 4.5% among 410,000; in the data active = activity change below about -60%; inconclusive = no clear call, values can overlap the other calls; inactive = above about -39%
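Two compound doses tested in HFFs infected with HCMV-luciferase, MOI 1 PFU/cell, 72 h at 37C. Lysate luminescence read with OneGlo; data normalized against buffer-only and 10uM Salinomycin inhibitor controls.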
FBPA Giardia inh – Giardia lamblia aldolase inhibition; Potency, µM (series often up to 59.6 µM), without a hit: top-dose activity, negative = inhibition, actives largely listed as inhibitors; A8B2U2; hit rate 0.71% among 290,000; purified Giardia FBPA; also: potency is read from the fitted curve at half-maximal effect; nearly all actives have a fitted effect of over 55% in size
Target sequence (A8B2U2 whole entry, looked up): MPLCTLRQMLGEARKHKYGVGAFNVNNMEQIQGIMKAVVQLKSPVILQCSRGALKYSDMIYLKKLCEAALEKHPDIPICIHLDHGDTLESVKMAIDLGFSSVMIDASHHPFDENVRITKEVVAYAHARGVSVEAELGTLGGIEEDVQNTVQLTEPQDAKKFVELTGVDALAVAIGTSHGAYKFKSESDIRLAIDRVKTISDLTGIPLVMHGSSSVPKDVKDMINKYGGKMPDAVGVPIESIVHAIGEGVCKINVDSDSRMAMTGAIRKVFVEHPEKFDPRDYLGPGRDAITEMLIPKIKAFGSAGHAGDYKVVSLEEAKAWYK
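40 nM FBPA preincubated 10 min at RT with compound (up to 57.5 uM final), then substrate plus GAPDH/TPI/NAD/arsenate coupling and diaphorase/resazurin added. Fluorescence read after 20 min at RT, 525/598 nm.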
Sm TGR block – S. mansoni TGR enzyme inhibition; hit rate 3% among 360,000; Q962Y6; Potency, µM (doses to about 114 µM), inactives show at the top dose activity change, negative = inhibition, actives largely listed as inhibitors; purified TGR, DTNB reduction, TNB absorbance 405 nm; also: potency is read from the fitted curve at half-maximal effect; nearly all actives have a fitted effect of over 60% in size
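TGR 20 nM + NADPH 100 uM (dispensed conc.), cpd preinc 15 min RT; start with NADPH (500 uM addition) then DTNB (15 mM addition). Kinetic TNB absorbance, 405 nm filter. Four-parameter Hill fit across titration.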
* marks the source's active call; other numbers are inactive results; ? = inconclusive; / = not tested or not shown; + = active, no number; ! = a repeat was not active; [ ] = another dose, or the depositor's remark. Only some compounds are listed: those with a hit (about 14% of all), similar ones and a draw of the others. Unless noted, calls follow the shape of the dose curve; as a rule, active = well fitted curve in the direction sought with a large enough effect; inconclusive = small, poorly fitted or top-dose-only effect, or another doubt; inactive = no such curve, though single readings can be large; an effect the other way counts as inactive or inconclusive. % is scaled to controls: 0 for no effect and ±100 for the full control effect.

SMILES	Pf growth 96h	Pf growth 48h	HCMV antiviral	FBPA Giardia inh	Sm TGR block
Cc1[nH]nc2c1C(Cc1ccccc1)C(C#N)=C(N)O2 (stereo not given)	-6%	-2%	24	9%	20µM*
CCCCc1ccc(/C=C2/C(=O)ON=C2c2ccccc2)s1	10µM*	-2%	-31	1%	6%
Fc1cccc(Cl)c1CSc1ccc2nnc(-c3ccccn3)n2n1	-19%	-8%	?	5%	-7%
Cc1nn2c(nc1=O)NNC2(C)C(C)(C)C (stereo not given)	-8%	-7%	-38	-21%	6%
COc1ccccc1NC(=O)C(C)OC(=O)C1CC(=O)N(c2ccc3c(c2)OCCO3)C1 (stereo not given)	62%	1%	-6	/	0%
Cc1ccc(CNCCc2ccccc2F)cc1	58%	10%	?	0%	0%
Cc1cc(=O)oc2cc(OCC(O)CN3CCN(c4ccc(F)cc4)CC3)ccc12 (stereo not given)	/	12%	-13	0%	-7%
CCC(C(=O)NCCCN(CC)Cc1ccccc1)n1nc(C)c2sc3ccccc3c2c1=O (stereo not given)	41%	10µM*	?	0%	-20%
CCS(=O)(=O)N1CCCC(C(=O)NCCCOC)C1 (stereo not given)	14%	0%	43	0%	17%
COc1ccc(NC(=O)CS(=O)(=O)c2cn(CC(=O)N3CCOCC3)c3ccccc23)cc1OC	7.4µM*	-23%	-15	/	-10%
COC(=O)c1ccc(C(NC(=O)OCc2ccccc2)/C(=C/[C@@H](C)C(=O)Nc2ccc(OC)cc2)c2cccnc2)cc1 (stereo not given in full)	/	/	/	-3%	/
Cc1c(C(=O)N2CCC[C@H]2CO)oc2c(F)cccc12	15µM*	22%	78	10%	4%
COc1ccc2nc(NC(=O)CN(c3ccc(C)cc3)S(=O)(=O)c3c(C)nn(C)c3C)sc2c1	2.6µM*	12µM*	-6	-8%	-5%
CC(=O)OCC1=C(C(=O)O)N2C(=O)[C@@H](NC(=O)CSc3ccncc3)[C@@H]2SC1	?	-3%	/	-20%[21.7 µM]	/
Oc1ccc(Cl)cc1N=Cc1sc2ccccc2c1Cl	2.3µM*	?	?	-21%	?
O=[N+]([O-])c1ccc(Oc2ccc(C(F)(F)F)cn2)cc1	20%[5.75 µM]	7%	-1	-5%	-4%
CN1C(=O)Cc2cc(S(=O)(=O)N3CCN(c4ccc(Cl)cc4)CC3)ccc21	7%	?	+!	/	-2%
CCOC(=O)c1ccc(NC(=O)CN(c2ccc(C)cc2)S(=O)(=O)c2c(C)nn(C)c2C)cc1	/	10µM*	75	-1%	-1%
O=C(NCCC(=O)N1CCN(C(=O)c2ccco2)CC1)c1ccc(Br)cc1	-27%	-1%	-1	/	-20%
O=C1N/C(=N\N=C\c2cccnc2)SC1Cc1ccc(SC(F)F)cc1 (stereo not given)	/	3.3µM*	-85*	0%	-8%
Cc1cc(C)cc(NC(=O)CSc2nc3c([nH]c4ccccc43)c(=O)n2-c2ccc(F)cc2)c1	/	/	-88*	/	3%
O=C(OCc1ccc([N+](=O)[O-])cc1)C1CC(=O)N(Cc2ccccc2)C1 (stereo not given)	/	/	-23	/	/
Cc1cc(C)nc(N2C(=O)CC(Cc3ccc(Cl)cc3)C2=O)n1 (stereo not given)	21%	6%	-101*	3%	0%[57.1 µM]
O=C(c1cc[n+]([O-])cc1)N1CCCC(N2CCN(c3cccc(C(F)(F)F)c3)CC2)C1 (stereo not given)	?	12µM*	-1	/	-10%
O=C(C1CCN(Cc2ccccc2O)CC1)N1CCN(Cc2ccc3c(c2)OCO3)CC1	?	-25%	-65*	?	-16%
O=C(O)CCCC(=O)N1N=C(c2ccccc2)CC1c1ccc2nccnc2c1 (stereo not given)	3.7µM*	14%	-35	7%	-3%
O=C(/C=C/c1ccco1)N(Cc1cccc(F)c1)C1CCS(=O)(=O)C1 (stereo not given)	?	-8%	-20	/	10µM*
COc1ccc(-c2nc3ccccc3n3c(-c4cccc(C)c4)c4c(=O)n(C)c(=O)n(C)c4c23)cc1	/	/	0	/	-6%
COC(=O)C1=C(C)NC2=C(C(=O)CCC2)C1c1coc2ccccc2c1=O (stereo not given)	86%	?	101	-2%	0%
